From PubChem
An excerpt weighted towards active compounds, which were near 10% of everything screened.
HPGD inh – qHTS Assay for Inhibitors of HPGD (15-Hydroxyprostaglandin Dehydrogenase). purified HPGD, NADH fluorescence kinetic, PGE2 substrate. Potency, µM, without a hit: at the top dose activity change, negative = inhibition, actives largely listed as inhibitors. AID 894, 2007. 150,000 tested, 4.3% active; active means well fitted inhibition curve with a large enough effect, not every such curve was filed as active; inconclusive means small, poorly fitted or top-dose-only effect, or another doubt; inactive means no such curve, though single readings can be large or run the other way; further: potency means the concentration at half of the fitted maximal effect
Target sequence (P15428 whole entry, looked up): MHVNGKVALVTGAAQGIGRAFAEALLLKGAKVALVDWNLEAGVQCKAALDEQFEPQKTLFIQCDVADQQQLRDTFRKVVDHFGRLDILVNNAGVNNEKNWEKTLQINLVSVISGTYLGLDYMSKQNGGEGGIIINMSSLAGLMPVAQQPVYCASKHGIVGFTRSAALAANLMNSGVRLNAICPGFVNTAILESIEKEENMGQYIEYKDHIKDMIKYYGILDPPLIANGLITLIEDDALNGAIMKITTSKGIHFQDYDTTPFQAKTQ
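NADH formation kinetics: reaction with 30 uM PGE2 and 1 mM NAD+ (final), 20 nM enzyme, Tris-HCl pH 8 with Tween 20, after 15 min compound preincubation at room temperature. Fluorescence change, last versus first of five reads.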
aGal spleen mod – qHTS Assay for Inhibitors and Activators of Human alpha-Galactosidase From Spleen Homogenate; Alpha-galactosidase A (Homo sapiens), P06280; human spleen homogenate, 4MU-alpha-Gal fluorescence, 40 min; Potency, µM (doses to about 80 µM), for inactives: at the highest dose activity change, negative = inhibition, usual class: inhibitors; 240,000 tested, 0.008% active; AID 2107, 2009;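 further: potency means the concentration at half of the fitted maximal effect; 0% = enzyme with vehicle and -100% = no enzyme basal signal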
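Spleen homogenate 1 ug + cpd (titration) + 4-MU-alpha-D-galactopyranoside 1 mM; 37C 40 min; 50 mM citrate/phosphate pH 5.0, 0.01% Tween-20; stop pH 10; fluorescence 365/440; AC50 via Hill.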
PNC assembly inh – High Content Assay for Compounds that inhibit the Assembly of the Perinucleolar Compartment | PC3M PTB-GFP, PNC prevalence imaging, 16 h; stronger effect = lower value | activity change (PNC), negative = inhibition, % at 10 µM | 140,000 tested, 3.1% active;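 active means readout at or below -70, meaning at least 70% loss of cells showing the perinucleolar compartment, a nuclear body marking cancer cells; inconclusive means readout between -30 and a set limit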;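 further: plate controls were DMSO wells for no effect and camptothecin positive control wells for full effect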
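PC3M cells stably expressing PTB-GFP, 750–1000 cells/well, treated 16 h at 37 °C with compound (23 nl of library stock), in duplicate. After paraformaldehyde fixation and Hoechst stain, imaged at 20x; PNC prevalence scored by image analysis.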
ALOX12 inhib – qHTS Assay for Inhibitors of 12-hLO (12-human lipoxygenase); Polyunsaturated fatty acid lipoxygenase ALOX12 (Homo sapiens), P18054; purified 12-hLO, xylenol orange hydroperoxide absorbance; Potency, µM (series often up to 57.1 µM), for the others: at the highest dose activity change, negative = inhibition, hits mostly inhibitors; 150,000 tested, 0.12% active; further: potency means the concentration at half of the fitted maximal effect; nearly all actives have a fitted effect of over 55% in size
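Xylenol orange chromogenic assay: hydroperoxide from 12hLO oxidises Fe(II), giving red-shifted Fe(III)-XO absorbance. Conditions: 150 nM enzyme, 40 uM arachidonic acid, 25 mM Hepes pH 7.0, 0.01% Triton X-100, 30 min, room temperature.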
ALDH1A1 inh – qHTS Assay for Inhibitors of Aldehyde Dehydrogenase 1 (ALDH1A1); Aldehyde dehydrogenase 1A1 (Homo sapiens), P00352; 220,000 tested, 7.3% active; AID 1030, 2008; Purified ALDH1A1, NADH fluorescence, propionaldehyde substrate; Potency, µM (top dose mostly 75.3 µM), inactives show at the highest dose activity, negative = inhibition, usual class: inhibitors; active means well fitted inhibition curve with a large enough effect, not every such curve was filed as active; inconclusive means small, poorly fitted or top-dose-only effect, or another doubt; inactive means no such curve, though single readings can be large or run the other way;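 further: potency means the concentration at half of the fitted maximal effect; plate controls were no enzyme wells and a reference inhibitor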
Target sequence (P00352 whole entry, looked up): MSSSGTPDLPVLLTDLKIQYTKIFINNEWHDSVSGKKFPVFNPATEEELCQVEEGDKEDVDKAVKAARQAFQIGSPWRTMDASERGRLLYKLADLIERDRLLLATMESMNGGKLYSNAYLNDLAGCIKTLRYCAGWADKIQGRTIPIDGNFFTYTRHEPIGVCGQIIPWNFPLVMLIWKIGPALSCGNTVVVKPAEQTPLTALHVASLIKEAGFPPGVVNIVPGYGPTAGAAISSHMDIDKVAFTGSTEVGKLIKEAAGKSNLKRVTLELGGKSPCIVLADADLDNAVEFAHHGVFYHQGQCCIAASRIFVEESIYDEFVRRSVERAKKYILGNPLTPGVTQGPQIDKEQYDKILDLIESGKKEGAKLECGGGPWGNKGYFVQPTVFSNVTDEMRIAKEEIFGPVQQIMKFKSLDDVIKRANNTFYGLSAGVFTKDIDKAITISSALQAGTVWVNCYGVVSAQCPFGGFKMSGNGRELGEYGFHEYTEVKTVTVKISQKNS
GLA inh pH 4.5 – qHTS Assay for Inhibitors of Human alpha-Galactosidase at pH 4.5 | activity change, negative = inhibition, % at 105 µM | purified enzyme, 4-MU-alpha-Gal fluorescence, pH 4.5 | 230,000 tested, under 10 active | Alpha-galactosidase A (Homo sapiens), P06280;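 further: 0% = full activity with enzyme and -100% = basal without enzyme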
* hit, by the source's call; ? = inconclusive; . = no result given; [ ] = remark or other dose. Unless noted, the call rests on the fitted dose curve; in most records, active means well fitted curve in the direction sought with a large enough effect; inconclusive means small, poorly fitted or top-dose-only effect, or another doubt; inactive means no such curve, though single readings can be large; an effect the other way counts as inactive or inconclusive. Unless noted, on the % scale 0 is the no-effect control and ±100 the full control effect.

SMILES | HPGD inh | aGal spleen mod | PNC assembly inh | ALOX12 inhib | ALDH1A1 inh | GLA inh pH 4.5
O=C(C[n+]1ccccc1)Nc1ccccc1C(=O)O | . | 3% | . | . | 9% | -7
O=C(c1ccc(=O)n(Cc2ccccc2)n1)N1CCN(C/C=C/c2ccccc2)CC1 | -3% | -3% | -107* | -5% | ? | -1
COc1cc(C2=NOC(C(=O)NCc3cccs3)C2)cc(OC)c1OC (centres undefined) | -20% | 19% | -104* | 10% | -10% | 1
NC(=NC1C2CC3CC(C2)CC1C3)Nc1ccc(I)cc1 (centres undefined) | -11% | -8% | . | -2% | -6% | -3
COc1ccccc1CN1CCNC(=O)C1CC(=O)NCCC1=CCCCC1 (centres undefined) | . | -5% | . | . | 25µM* | 11
CCCN1Cc2cccc(C(=O)NCc3ccc4c(c3)OCO4)c2C1=O | -9% | 15% | ? | -11% | 14µM* | -5
COc1cccc(OCc2nc3ccccc3c(=O)n2N)c1 | -1% | ? | -29 | 0% | -9% | -5
O[C@@H](C1=C/C(=C\c2ccncc2)c2ccccc21)c1ccncc1 | -1% | . | . | -1%[11.4 µM] | -1%[13.5 µM] | .
COc1ccc(OC)c(S(=O)(=O)N2CCC(C(=O)N3CCOCC3)CC2)c1 | . | -4% | . | . | -15% | -1
CC(=O)N(c1cccc(Cl)c1)c1nc(C)cc(C)c1C#N | . | 0% | . | . | . | 7
Cc1ccc(C(=O)N/N=C\c2ccc(-c3ccc([N+](=O)[O-])cc3)o2)cn1 | . | -6% | . | . | 4% | -10
O=c1oc(-c2ccccc2)nc2sc3c(c12)CCCC3 | ? | -4% | 1 | -2% | ? | 0
Cc1cc(C(=O)CCl)c(C)n1CCc1ccc(Cl)cc1 | . | -4% | . | . | 0.18µM* | -6
COc1cc(C=O)ccc1OCCOCCOc1ccc(Cl)cc1 | -29% | -2% | 19 | -2% | 3.5µM* | -5
CCOC(=O)/C(=N/Nc1ccc(Cl)cc1)Sc1nnnn1-c1ccc(C)cc1 | -11% | 2% | ? | 2% | 1% | 3
CC(=O)Nc1nonc1-c1nc2ccccc2n1Cc1ccccc1 | ? | -1% | 22 | 0% | ? | -9
O=C(CN1CCN(S(=O)(=O)c2ccccc2)CC1)Nc1ccc([N+](=O)[O-])cc1 | -13% | -6% | 37 | -2% | -15% | 5
C(/CCc1ccccc1)=N\n1cnnc1 | -6% | 0% | -100* | -1% | 8% | 3
CCCCCCC1CC(CCc2nc(=S)[nH][nH]2)C(=O)O1 (centres undefined) | 16µM* | -8% | ? | -2% | ? | 7
CCCCCCCCCCCCC/C=C/[C@@H](O)[C@@H](N)CO | -14% | ? | . | 0% | -10% | -3
Cc1ccc(SCC(=O)N2c3ccccc3Sc3ccccc32)cc1 | -22% | 1% | 13 | -5% | 3.5µM* | 4
Oc1ccc(Br)cc1-c1ccn[nH]1 | -21% | -1% | -17 | -12% | 0% | -9
O=C(OCCN1C(=O)c2cccc3c(N4CCOCC4)ccc(c23)C1=O)c1ccccc1Cl | -27% | -5% | ? | -1% | -14% | -6
CSCC[C@H](NC(=O)[C@@H]1CCCN1C(=O)[C@H](CCCN=C(N)N)NC(=O)[C@H](CC(C)C)NC(=O)[C@@H]1CCCN1C(=O)[C@@H](NC(=O)[C@@H](N)CCC(N)=O)C(C)C)C(=O)N[C@H](C(=O)N[C@@H](Cc1ccc(O)cc1)C(=O)N[C@@H](CCCCN)C(=O)O)[C@@H](C)O | . | -3% | . | . | . | .
CN(C)S(=O)(=O)c1ccc(Cl)c(NC(=O)COC(=O)c2ccc(O)cc2)c1 | . | -11% | . | . | ? | 3
SMILES | HPGD inh | aGal spleen mod | PNC assembly inh | ALOX12 inhib | ALDH1A1 inh | GLA inh pH 4.5
CC1(C)CC(=O)c2sc(NC(=O)c3ccco3)nc2C1 | -9% | -3% | 16 | -5% | 22µM* | -1
OC[C@@H]1OC(O)[C@H](O)[C@H](O)[C@H]1O (some centres undefined) | . | 3% | . | . | . | .
CN(C)c1ccnc2sc3c(SCc4ccc(Cl)cc4)ncnc3c12 | 16µM* | 5% | 21 | -3% | 1% | 5
COC(=O)c1cn(CC(=O)Nc2ccc(F)cc2)c2ccccc12 | . | 4% | . | . | 7% | -5
O=C(O)/C=C/C(=O)OC1CC2CCC1C2 (centres undefined) | . | 1% | . | . | . | -2
S=C(NN=C1C2CC3CC(C2)CC1C3)Nc1ccccc1 | -27% | 5% | -7 | -5% | ? | 8
CCOC(=O)/C(C#N)=C/c1ccc(OCC(=O)Nc2ccc(OC)cc2)c(OC)c1 | -31% | -5% | -8 | 4% | 5µM* | 2
O=C(CN1CC(=O)Nc2ccccc21)Nc1ccc(F)c(F)c1 | . | -1% | . | . | 6.3µM* | 1[21.1 µM]
CCC(C)NS(=O)(=O)c1ccc(S(=O)(=O)N(CC(=O)Nc2ccccc2)Cc2ccco2)cc1 (centres undefined) | -11% | -10% | 11 | -2% | 25µM* | -2
O=C(NC(NNc1ccc([N+](=O)[O-])cc1)(C(F)(F)F)C(F)(F)F)c1ccccc1Cl | 14µM* | 1% | -2 | ? | 14µM* | -20
Cc1cc(C)cc(N2C(=O)CC(Sc3nnnn3-c3ccccc3)C2=O)c1 (centres undefined) | ? | -14% | 36 | 5% | 14µM* | -28
Cc1ccc(OCCOc2cccc3ccc(C)nc23)c([N+](=O)[O-])c1 | . | 0% | . | . | 14µM* | -6
CCOC(=O)Cn1cnc(-c2ccc([N+](=O)[O-])cc2)c1 | -13% | 0% | 29 | -2% | -5% | 1
COc1ccccc1C1CC(=O)Oc2cc(C)c(Cl)c(C)c21 (centres undefined) | -13% | 5%[119 µM] | . | 6%[0.00818 µM] | ? | -15
CCOc1ccccc1C(=O)NCc1ccc2c(c1)OCO2 | 4µM* | 9% | 55 | -5% | 3% | 1
COc1cc(Sc2ccc(C)cc2)c(OC)cc1N | 28µM* | -10% | -22 | -13% | 3.5µM* | 6
CCOC(=O)CCN1C(=O)[C@H]2[C@@H]3[C@H](O)[C@H](O)CC(=O)[C@H]3CC[C@H]2C1=O | . | -10%[17.5 µM] | . | . | -3%[13.5 µM] | .
NC1=NC(=O)CC(C(=O)NCc2ccccc2)S1 (centres undefined) | -2% | -7% | -11 | -1% | 18µM* | 4
O=C(NCCc1ccccc1)C1CCN(S(=O)(=O)N2CCCCCC2)CC1 | . | 0% | . | . | 7.1µM* | 0
COc1cc(/C=C/C(=O)c2cccc([N+](=O)[O-])c2)cc(OC)c1OC | -13% | 0% | -27 | -2% | 25µM* | -7
